We go through 28 compounds from PubChem BioAssay (NCATS).

Assay [1] is described as follows: qHTS assay for measurement of the activity of small molecule inhibitors on Zika virus induced Caspase-3 activity in human iPSC derived neural progenitor cells (hNPCs) (AID 1224857). Further: % of control where 0% means no effect; nearly all actives have a fitted effect of over 65% in size. Summed up:
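Values are percent inhibition of virus-induced caspase-3/7 signal, scaled between uninfected cells and ZIKV-infected cells. Infection used 2 FFU/cell for 6 h after 1 h compound exposure.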
On the technique in general: qHTS replaces the single test concentration by a dilution series.

Assay [2] is described as follows: qHTS assay for measurement of the activity of small molecule inhibitors on Zika virus induced Caspase-3 activity in human astrocytoma cells (AID 1224859).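 Further: plate controls were ZIKV-infected untreated cells for no effect and uninfected cells for full effect.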 Summed up:
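Compound added 1 h pre-infection; ZIKV 2 FFU/cell on SNB-19 cells, 6 h, 37 C/5% CO2. Caspase-Glo 3/7 luminescence; values as % inhibition of ZIKV-induced caspase activity.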

The nature of assay [3]: Natriuretic polypeptide receptor (hNpr1) antagonism - Pilot counterscreen GloSensor control cell line (AID 1347045; calls by dose curve; further: series mostly up to about 38 µM; on the % scale 0 is the no-effect control and ±100 the full control effect). Summed up:
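Cells were first seeded and incubated overnight at 37C, then loaded with 2% GloSensor substrate for 2 h. Compounds were added for 30 min at room temperature, followed by a baseline read, 50 uM SNP and a final read after 20 min.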

For assay [4], the target named is Atrial natriuretic peptide receptor 1 (Homo sapiens) (UniProt P16066). Nature of the assay: Natriuretic polypeptide receptor (hNpr1) antagonism - Pilot screen (AID 1347049; calls by dose curve;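 further: HEK293 cells with hNpr1 and GloSensor cGMP luciferase stimulated by 0.1 nM hNppA; agonist-evoked cGMP luminescence read 20 min after hNppA addition; series mostly up to about 58 µM; on the % scale 0 is the no-effect control and ±100 the full control effect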). Summed up: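 Receptor antagonism read as cGMP-dependent luminescence in hNpr1/pGS-40F HEK293 cells: pre-read after 30 min compound exposure, post-read 20 min after hNppA agonist at 0.1 nM final, all at room temperature, protected from light; A-71915 titration as control.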

In assay [5] the target is Atrial natriuretic peptide receptor 2 (Homo sapiens) (UniProt P20594). Nature of the assay: Natriuretic polypeptide receptor (hNpr2) antagonism - Pilot subtype selectivity assay (AID 1347050; calls by dose curve; further: on the % scale 0 is the no-effect control and ±100 the full control effect). The gist of the method:
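Antagonist mode: compounds (LOPAC1280, seven 1:5 dilutions) added 30 min before 1 nM hNppC stimulation of hNpr2-HEK293 cGMP-sensor cells; luminescence read before and 20 min after agonist at ambient temperature.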

Assay [6] can be described thus: NS1 protein of Zika virus - qHTS assay to identify small molecule inhibitors in human HEK 293 cells (AID 1347053).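 Further: series mostly up to about 46 µM; plate controls were infected untreated cells for no effect and uninfected cells for full effect; nearly all actives have a fitted effect of over 55% in size.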 The gist of the method:
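Readout was TR-FRET using paired anti-NS1 antibodies after 24 h infection of HEK 293 cells with ZIKV MR766 (MOI = 0.5). Compound preceded virus by 1 h; reduced signal reflects lower NS1 expression.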

Assay [7] can be described thus: qHTS Assay for Identifying Gametocytocidal Compounds (AID 743244). Further: potency means the concentration at half of the fitted maximal effect.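 On max response: on the % scale 0 is the no-effect control and ±100 the full control effect; actives lower the fluorescent signal which means gametocytes are killed.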 Particulars: P. falciparum 3D7 stage III-V gametocytes, alamarBlue, 72 h; max response: stronger effect = lower value. The gist of the method:
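Stage III–V gametocytes of P. falciparum 3D7 were seeded at 20,000 cells/well onto pre-dispensed compounds. After 72 h, 37 °C, 5% CO2, alamarBlue was added for another 24 h.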

Assay [8] can be described thus: qHTS assay for cell viability of HEK293 cells (AID 743288). Further: on the % scale 0 is the no-effect control and ±100 the full control effect; nearly all actives have a fitted effect of over 50% in size. Particulars: ATP luminescence (CellTiter-Glo), 18 h; max response: stronger effect = lower value. Summed up: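 Viable-cell counts were inferred from luciferase-based ATP content in HEK293 cells seeded at 2,000/well, pre-incubated ≥5 h, then dosed with DMSO-solubilised compounds for 18 h at 37 C.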
Assay [9] is described as follows: qHTS assay for cell viability of the p53RE-bla HCT-116 cell line (AID 743292). Further: on the % scale 0 is the no-effect control and ±100 the full control effect; nearly all actives have a fitted effect of over 55% in size. The gist of the method:
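ATP-based luminescent viability (CellTiter-Glo, 30 min RT) after 16 h compound treatment at 37 C of p53RE-bla HCT-116 cells, seeded at 4,000 cells/well and rested 5 h before dosing.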

A number with no mark means an inactive call. Inconclusive results are not listed. Activity calls are given as the source filed them. Unless noted, the call rests on the fitted dose curve; in most records, active means well fitted curve in the direction sought with a large enough effect; inconclusive means small, poorly fitted or top-dose-only effect, or another doubt; inactive means no such curve, though single readings can be large; an effect the other way counts as inactive or inconclusive.

Sequence of Atrial natriuretic peptide receptor 2 (Homo sapiens) (P20594 whole entry, looked up): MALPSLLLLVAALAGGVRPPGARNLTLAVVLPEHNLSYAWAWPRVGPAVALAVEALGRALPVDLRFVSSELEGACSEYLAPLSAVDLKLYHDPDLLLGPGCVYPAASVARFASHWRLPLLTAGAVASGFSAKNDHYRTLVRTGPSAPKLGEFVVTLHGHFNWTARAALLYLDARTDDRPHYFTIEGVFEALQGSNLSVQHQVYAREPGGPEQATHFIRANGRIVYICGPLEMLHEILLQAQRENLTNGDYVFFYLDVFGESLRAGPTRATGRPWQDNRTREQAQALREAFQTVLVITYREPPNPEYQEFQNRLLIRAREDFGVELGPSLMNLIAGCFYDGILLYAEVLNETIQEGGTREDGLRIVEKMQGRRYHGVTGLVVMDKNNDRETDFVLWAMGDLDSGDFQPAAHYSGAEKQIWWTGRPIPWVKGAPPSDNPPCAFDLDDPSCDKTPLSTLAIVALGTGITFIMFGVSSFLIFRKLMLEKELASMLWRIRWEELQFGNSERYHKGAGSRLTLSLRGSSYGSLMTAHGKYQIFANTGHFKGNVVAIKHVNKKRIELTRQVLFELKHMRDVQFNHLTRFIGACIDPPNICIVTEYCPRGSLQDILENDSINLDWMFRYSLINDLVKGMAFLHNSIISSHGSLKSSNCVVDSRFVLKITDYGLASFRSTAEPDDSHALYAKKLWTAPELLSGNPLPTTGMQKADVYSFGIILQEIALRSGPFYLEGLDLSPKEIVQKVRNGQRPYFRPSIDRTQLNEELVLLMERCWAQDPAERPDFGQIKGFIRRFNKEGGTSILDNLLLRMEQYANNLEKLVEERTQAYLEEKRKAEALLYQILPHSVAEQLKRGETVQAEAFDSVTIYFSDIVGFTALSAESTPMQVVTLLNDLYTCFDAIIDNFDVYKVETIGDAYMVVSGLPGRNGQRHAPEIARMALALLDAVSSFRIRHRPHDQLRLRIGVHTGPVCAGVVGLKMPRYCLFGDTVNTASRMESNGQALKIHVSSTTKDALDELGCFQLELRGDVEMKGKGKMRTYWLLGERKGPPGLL
Sequence of Atrial natriuretic peptide receptor 1 (Homo sapiens) (P16066 whole entry, looked up): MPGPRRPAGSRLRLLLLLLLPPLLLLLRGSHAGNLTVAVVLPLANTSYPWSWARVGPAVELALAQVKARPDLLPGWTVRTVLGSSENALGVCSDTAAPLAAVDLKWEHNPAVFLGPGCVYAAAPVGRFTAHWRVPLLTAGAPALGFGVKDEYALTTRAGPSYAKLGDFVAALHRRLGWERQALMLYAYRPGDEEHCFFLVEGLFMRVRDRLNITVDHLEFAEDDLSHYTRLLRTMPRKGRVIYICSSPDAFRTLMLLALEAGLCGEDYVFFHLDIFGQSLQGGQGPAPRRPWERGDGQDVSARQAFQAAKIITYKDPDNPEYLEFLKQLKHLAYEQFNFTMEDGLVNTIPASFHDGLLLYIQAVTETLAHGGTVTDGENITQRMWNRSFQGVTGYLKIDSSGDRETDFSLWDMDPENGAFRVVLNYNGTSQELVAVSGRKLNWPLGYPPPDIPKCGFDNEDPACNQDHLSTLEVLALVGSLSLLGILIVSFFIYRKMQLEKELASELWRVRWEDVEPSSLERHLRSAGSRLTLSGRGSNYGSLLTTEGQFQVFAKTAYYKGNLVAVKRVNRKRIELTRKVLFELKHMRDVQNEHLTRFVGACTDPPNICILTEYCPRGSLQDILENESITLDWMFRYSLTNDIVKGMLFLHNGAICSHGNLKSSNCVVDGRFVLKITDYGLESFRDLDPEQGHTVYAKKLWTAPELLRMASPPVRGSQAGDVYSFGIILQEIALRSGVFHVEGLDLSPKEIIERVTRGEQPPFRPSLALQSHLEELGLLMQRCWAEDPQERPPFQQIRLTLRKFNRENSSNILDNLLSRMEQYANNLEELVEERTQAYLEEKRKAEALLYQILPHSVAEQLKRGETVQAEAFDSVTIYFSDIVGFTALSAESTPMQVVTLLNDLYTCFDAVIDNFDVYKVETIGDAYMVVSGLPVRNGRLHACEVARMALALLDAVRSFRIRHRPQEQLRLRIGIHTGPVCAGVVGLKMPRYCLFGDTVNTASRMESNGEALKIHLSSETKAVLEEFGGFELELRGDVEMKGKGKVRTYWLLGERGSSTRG

Consider `C[N+]1(C)CCOC(O)(c2ccc(-c3ccc(C4(O)C[N+](C)(C)CCO4)cc3)cc2)C1` (stereo not drawn), for which the Potency entry in assay [1], in [3], in assay [4] and in [5] was “inactive” in each case. For the same compound, the outcome in assay [2] and in assay [6] was inactive.

On to `CCN(CC)c1ncnc2c1ncn2[C@@H]1O[C@H](COP(=O)(O)OP(=O)(O)C(Br)(Br)P(=O)(O)O)[C@@H](O)[C@H]1O`, for which the Potency result in [1] was “inactive”.

For the compound `CCn1cnc2c(Nc3cccc(Cl)c3)nc(N[C@@H]3CCCC[C@@H]3N)nc21`, the Potency entry in assay [1], in assay [3] and in assay [4] was “inactive” throughout. The call in [2] was inactive.

For `NCCc1c[nH]c2ccc(C(N)=O)cc12`, the max response in assay [7] is 47.6%. The Potency entry in assay [1], in [3], in assay [4] and in assay [5] was “inactive” in each case. For the same compound, the outcome in assay [2] and in [6] was inactive.

Consider `CN1C2CCC1CC(OC(c1ccccc1)c1ccccc1N)C2` (stereo not drawn), for which the max response in [7] was 17.7%. Moreover, the Potency result in assay [1], in assay [3] and in [4] was “inactive” in each case. The call in assay [2] and in assay [6] was inactive.

For the compound `Clc1ccc(N2CC3CCC(C2)N3)nn1`, in assay [7], the max response is 23.5%. Also, the Potency entry in assay [1], in assay [3], in assay [4] and in assay [5] was “inactive” each time. The compound was classed as inactive in [2] and in assay [6].

Turning to `N=C(N)c1ccc(CS(=O)(=O)F)cc1`, the max response in assay [7] is 2.02%. Also, the Potency entry in assay [1], in [3], in assay [4] and in assay [5] was “inactive” each time. In addition, the compound was called inactive in [2] and in assay [6].

For `NNC(=O)c1ccc(O)cc1`, the max response in assay [7] is 7.91%. The Potency result in assay [1], in assay [3], in [4] and in assay [5] was “inactive” in each case. Besides, the compound was called inactive in assay [2].

With `C[N+](C)(C)CC#CCN1CCCC1=O`, the max response in [7] is -2.31%. In addition, the Potency entry in assay [1], in assay [3], in assay [4] and in assay [5] was “inactive” in each case. Further, the outcome in assay [2] and in [6] was inactive.

As for `CCOC(=O)c1ncn2c1[C@@H]1CCCN1C(=O)c1cc(OC)ccc1-2`, in [7], the max response is -1.18%. Further, the Potency result in assay [1], in assay [3], in assay [4] and in [5] was “inactive” each time. Moreover, the call in assay [2] and in [6] was inactive.

On to `C[N+]1(C)CCN(c2ccccc2)CC1`, for which the max response in [7] is -6.92%. Besides, the Potency entry in assay [1], in assay [3], in [4] and in assay [5] was “inactive” throughout. In addition, the result in assay [2] and in [6] was inactive.

With `CCCN1CCc2cccc3c2[C@H]1Cc1ccc(O)c(O)c1-3`, in assay [7], the Potency was 2820 nM (active). Also, the Potency entry in assay [1], in assay [3], in assay [4] and in assay [5] was “inactive” throughout. Besides, in [2], the compound was classed as inactive.

Turning to `CP(=O)(O)C1=CCNCC1`, the max response in assay [7] is 6.19%. The Potency entry in [1], in assay [3], in assay [4] and in assay [5] was “inactive” each time. Moreover, the outcome in assay [2] and in [6] was inactive.

Regarding `CC(=O)NBr`, the max response in [7] is 10.7%. The Potency result in assay [1], in [3], in assay [4] and in [5] was “inactive” throughout. For the same compound, the result in assay [2] and in [6] was inactive.

With `CCCN(CCC)CCc1ccc(O)c(O)c1`, the max response in [7] is 12.9%. Also, the Potency entry in assay [1], in assay [3], in assay [4] and in assay [5] was “inactive” in each case. The compound was classed as inactive in [2] and in [6].

With `CCCN(CCC)[C@@H]1CCc2cccc(O)c2C1`, the Potency entry in assay [1], in assay [3] and in assay [5] was “inactive” each time. Moreover, the compound was called inactive in [2] and in assay [6].

Take `COc1ccc2c(c1)C13CCCCC1C(C2)N(C)CC3` (stereo not drawn): the max response in assay [7] is 9.94%. For the same compound, the Potency entry in [1], in [3], in assay [4] and in [5] was “inactive” in each case. Also, the outcome in [2] and in assay [6] was inactive.

In the case of `CC(N)[C@H](O)c1ccc(O)c(O)c1` (stereo partly drawn), the max response in [7] was 7.97%. Also, the Potency result in [1], in assay [3], in assay [4] and in assay [5] was “inactive” each time. For the same compound, the compound was classed as inactive in assay [2] and in assay [6].

Consider `NC(=O)CI`, for which the max response in assay [7] is 8.04%. For the same compound, the Potency entry in [1], in assay [3], in assay [4] and in assay [5] was “inactive” in each case. For the same compound, the outcome in [2] and in assay [6] was inactive.

As for `NC(Cc1cc(O)c(O)cc1O)C(=O)O` (stereo not drawn), the max response in assay [7] is 2.05%. Further, the Potency entry in assay [1], in [3], in assay [4] and in assay [5] was “inactive” throughout. Further, the compound was called inactive in assay [2] and in assay [6].

For `CCCN(CCC)C1CCc2cccc(O)c2C1` (stereo not drawn), in assay [7], the max response is 13.2%. The Potency result in assay [1], in assay [3], in [4] and in assay [5] was “inactive” each time. In addition, the result in assay [2] and in [6] was inactive.

As to `C[N+]1(C)C2CCC1CC(OC(=O)c1c[nH]c3ccccc13)C2` (stereo not drawn), the max response in assay [7] is -2.89%. For the same compound, the Potency entry in [1], in [3], in assay [4] and in [5] was “inactive” throughout. Moreover, the call in [2] and in assay [6] was inactive.

On to `CCCN1CC[C@@H]2c3cc(O)ccc3CC[C@@H]21`, for which the max response in [7] was 20.4%. The Potency entry in assay [1], in assay [3], in [4] and in assay [5] was “inactive” in each case. In addition, the call in assay [2] and in assay [6] was inactive.

With `COc1ccc2[nH]cc(CCN)c2c1`, in [7], the max response is 15.8%. Also, the Potency entry in assay [1], in assay [3], in assay [4] and in [5] was “inactive” in each case. The compound was called inactive in assay [2] and in assay [6].

Take `O=[N+]([O-])c1cc(O)c(O)c([N+](=O)[O-])c1`: the max response in assay [7] was -6.67%. Further, the Potency entry in assay [1], in assay [3], in assay [4] and in [5] was “inactive” in each case. Besides, the compound was called inactive in assay [2] and in [6].

As to `NNC(N)=O`, the max response is 14.6% in [7] and -7.58% in assay [8]. Besides, the Potency result in assay [9], in assay [1], in assay [3], in assay [4] and in [5] was “inactive” in each case. Besides, the outcome in assay [2] and in assay [6] was inactive.

Regarding `CC(N)Cc1c[nH]c2ccc(OCc3cccs3)cc12` (stereo not drawn), the Potency in assay [7] was 1410 nM (active). Moreover, the Potency result in assay [1], in assay [3], in [4] and in [5] was “inactive” each time. For the same compound, the compound was classed as inactive in assay [2] and in assay [6].

As to `c1ccc2cc(CC3=NCCN3)ccc2c1`, the max response in assay [7] was 5.44%. Further, the Potency result in [1], in assay [3], in assay [4] and in [5] was “inactive” in each case. The outcome in assay [2] and in [6] was inactive.
